PubChem BioAssay
A number with no mark means an inactive call. Activity calls are given as the source filed them.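 The calls were made as follows, unless noted: active = fluorescence slope after compound addition differing from the mean of all screened samples at 99.7% confidence, in either direction; inactive = the rest.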

Molecular target: Voltage-gated potassium channel subunit beta-2 (Rattus norvegicus) (UniProt P62483)
Assay: KvBeta positive modulators, primary screen, biochemical, NADPH fluorescence (AID 623;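 active = NADPH fluorescence slope more negative than the mean of all samples by about 3 SD, 99.7% confidence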;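 also: fluorescence intensity change per second fitted from 20 to 320 s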)
Settings: Recombinant KvBeta, NADPH fluorescence decrease slope, 10 min; at 10 µM; hits give low values

Chain of Voltage-gated potassium channel subunit beta-2 (Rattus norvegicus) (P62483 whole entry, looked up): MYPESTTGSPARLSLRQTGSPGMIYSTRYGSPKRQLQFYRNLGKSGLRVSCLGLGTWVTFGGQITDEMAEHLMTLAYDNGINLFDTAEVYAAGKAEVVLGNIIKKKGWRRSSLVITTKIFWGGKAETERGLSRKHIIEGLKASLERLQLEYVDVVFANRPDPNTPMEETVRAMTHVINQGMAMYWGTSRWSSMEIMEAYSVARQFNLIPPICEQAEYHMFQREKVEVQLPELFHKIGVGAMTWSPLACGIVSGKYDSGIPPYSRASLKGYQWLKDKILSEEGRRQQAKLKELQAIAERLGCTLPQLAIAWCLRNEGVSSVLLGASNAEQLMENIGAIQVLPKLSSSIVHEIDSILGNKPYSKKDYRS

| SMILES | NADPH fluorescence slope |
| --- | --- |
| COc1ccccc1NC(=O)C1=C(C)Nc2nnnn2C1c1ccccc1OC (stereo not given) | 7.3e-06 |
| CC(=O)NCCc1nc2ccccc2[nH]1 | -2.7e-05 |
| S=C(c1ccc(-c2cc(Cl)ccc2Cl)o1)N1CCOCC1 | -6e-06 |
| COc1ccc(Cl)cc1-c1n[nH]c(=S)o1 | -3.6e-05 |
| O=c1[nH]c(SCc2ccccc2Cl)nc2c1CCCC2 | -2.4e-06 |
| CSc1nc(C)cc(OCC(=O)N2CCOCC2)n1 | -3.8e-05 |
| CCOc1ccc(N(CC(=O)NC2CCCCC2)S(=O)(=O)c2c(C)noc2C)cc1 | -2.8e-05 |
| Oc1ccccc1-c1nnc(COc2ccc(Cl)cc2Cl)o1 | -2.9e-05 |
| CC(=O)NC(C)c1nc2ccccc2n1C(C)C (stereo not given) | -2.4e-05 |
| CC1CCCCC1NC(=O)CCCc1nc2ccccc2c(=O)[nH]1 (stereo not given) | -2.3e-05 |
| c1ccc(-n2ncc3c(N4CCCCC4)ncnc32)cc1 | -3.8e-05 |
| c1cc(CNc2ccc3c(c2)OCO3)ccn1 | -1.4e-05 |
| O=C(CCn1c(=O)oc2ccccc21)N1CCCCCC1 | -5.9e-05 |
| COc1ccccc1C(=O)N1CCN(C(=O)c2ccncc2)CC1 | -1.9e-05 |
| O=C(NC1CCCC1)C1CCCN(S(=O)(=O)c2cccc3cccnc23)C1 (stereo not given) | -3.8e-05 |
| N#Cc1c(-c2ccccc2)nc(N2CCCCCC2)[nH]c1=O | -1.5e-05 |
| O=C(NC1CCCCC1)n1c(=O)oc2ccc(Cl)cc21 | -3.6e-05 |
| O=C(Nc1ccccc1N1CCOCC1)c1ccc2ccccc2n1 | -4.7e-05 |
| O=C(Nc1ccc(F)cc1)N(CCCN1CCOCC1)Cc1cc2cc3c(cc2[nH]c1=O)OCO3 | -4.4e-05 |
| COc1c(S(=O)(=O)n2nc(C)cc2C)ccc(Cl)c1Cl | -7.2e-05 |

| SMILES | NADPH fluorescence slope |
| --- | --- |
| CCn1c(SCC(=O)Nc2ccc(Cl)cc2)nnc1C1CC1 | -1.6e-05 |
| COc1cc2cc(C(c3nnnn3C3CCCC3)N(C)C3CCCCC3)c(=O)[nH]c2cc1OC (stereo not given) | -2e-05 |
| COc1ccccc1OCCOCCn1cnc2ccccc2c1=O | -4.9e-05 |
| Cc1cccnc1NC(=O)CCCN1C(=O)c2ccccc2C1=O | -6.3e-05 |
| CCC1CCCCN1C(=O)C1CC(c2cc(Cl)c(OC)cc2OC)=NO1 (stereo not given) | 2e-05 |
| CCOCCCNC(=O)C1CCC(CNS(=O)(=O)c2cccc3nsnc23)CC1 (stereo not given) | -4.4e-05 |
| C=CCn1c(SCC(=O)NCC2CCCO2)nc2scc(-c3ccco3)c2c1=O (stereo not given) | -0.000271 (active) |
| CC1=C(C)CC2C(=O)N(c3cccc4ccccc34)C(=O)C2C1 (stereo not given) | -2.7e-05 |
| O=C(O)c1ccc(-c2ccc(O)c(F)c2)cc1 | -4.3e-05 |
| COC(=O)c1ccccc1NC(=O)N1CCCC1 | -3.7e-06 |
| Cc1ccc(-n2c(Cn3cnc4ccccc43)nnc2SCC(=O)O)cc1 | 1.2e-06 |
| Cc1ccc2c(c1C)NC(=O)C2(O)CC(=O)c1ccc2c(c1)OCO2 (stereo not given) | -5.3e-05 |
| CC1=C(C(=O)Nc2cccnc2)C(c2ccc(C(C)C)cc2)n2ncnc2N1 (stereo not given) | 5.8e-05 |
| c1ccc(CCn2nnnc2CN2CCN(C3CCCC3)CC2)cc1 | -4.3e-05 |
| CN(C(=O)c1ccccc1Cl)c1ccccc1 | -2e-06 |
| O=S(=O)(c1ccc(-c2csc(-c3cccnc3)n2)cc1)N1CCCCC1 | -9e-06 |
| O=C(c1cnn2c(C(F)(F)F)cc(-c3ccco3)nc12)N1CCc2ccccc2C1 | 1.7e-05 |
| COc1ccc(CCNc2oc(COc3ccccc3Cl)nc2C#N)cc1OC | -5.7e-05 |
| Cc1ccc(-c2nnc(N(C)C(=O)c3ccccn3)s2)cn1 | -4.7e-05 |
| Cn1c(=O)c2c(-c3ccccc3)n(CCCN3CCOCC3)cc2n(C)c1=O | -2.7e-08 |

Molecular target: Alpha-2C adrenergic receptor (Homo sapiens) (UniProt P18825)
Sequence (P18825 whole entry, looked up): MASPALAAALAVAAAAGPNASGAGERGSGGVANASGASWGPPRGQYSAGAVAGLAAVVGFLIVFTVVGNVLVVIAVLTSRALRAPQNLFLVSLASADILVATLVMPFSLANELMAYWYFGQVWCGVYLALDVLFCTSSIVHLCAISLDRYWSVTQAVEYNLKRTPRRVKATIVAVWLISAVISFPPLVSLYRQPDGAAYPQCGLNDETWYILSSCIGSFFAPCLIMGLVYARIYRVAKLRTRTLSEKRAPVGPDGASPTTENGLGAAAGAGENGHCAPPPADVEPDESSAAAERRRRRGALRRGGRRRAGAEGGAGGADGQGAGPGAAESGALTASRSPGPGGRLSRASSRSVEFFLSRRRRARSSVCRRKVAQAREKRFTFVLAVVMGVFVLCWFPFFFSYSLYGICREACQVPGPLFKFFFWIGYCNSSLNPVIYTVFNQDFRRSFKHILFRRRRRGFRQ
Assay: modulators of alpha2C/GIRK thallium flux, primary screen, cell-based, HEK293 alpha2C/GIRK1/2 (AID 624);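 also: slope of fluorescence ratio to pre-addition baseline per second over 15 to 24 s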
Settings: thallium flux BTC fluorescence, at 10 µM, actives lie on both sides

| SMILES | slope |
| --- | --- |
| COc1ccccc1NC(=O)C1=C(C)Nc2nnnn2C1c1ccccc1OC (stereo not given) | 0.00379 |
| CC(=O)NCCc1nc2ccccc2[nH]1 | 0.00636 |
| S=C(c1ccc(-c2cc(Cl)ccc2Cl)o1)N1CCOCC1 | 0.00341 |
| COc1ccc(Cl)cc1-c1n[nH]c(=S)o1 | 0.00602 |
| O=c1[nH]c(SCc2ccccc2Cl)nc2c1CCCC2 | 0.00421 |
| CSc1nc(C)cc(OCC(=O)N2CCOCC2)n1 | 0.00307 |
| CCOc1ccc(N(CC(=O)NC2CCCCC2)S(=O)(=O)c2c(C)noc2C)cc1 | 0.00737 |
| Oc1ccccc1-c1nnc(COc2ccc(Cl)cc2Cl)o1 | 0.00718 |
| CC(=O)NC(C)c1nc2ccccc2n1C(C)C (stereo not given) | 0.00604 |
| CC1CCCCC1NC(=O)CCCc1nc2ccccc2c(=O)[nH]1 (stereo not given) | 0.00379 |
| c1ccc(-n2ncc3c(N4CCCCC4)ncnc32)cc1 | 0.0073 |
| c1cc(CNc2ccc3c(c2)OCO3)ccn1 | 0.00585 |
| O=C(CCn1c(=O)oc2ccccc21)N1CCCCCC1 | 0.00656 |
| COc1ccccc1C(=O)N1CCN(C(=O)c2ccncc2)CC1 | 0.00571 |
| O=C(NC1CCCC1)C1CCCN(S(=O)(=O)c2cccc3cccnc23)C1 (stereo not given) | 0.00653 |
| N#Cc1c(-c2ccccc2)nc(N2CCCCCC2)[nH]c1=O | 0.0048 |
| O=C(NC1CCCCC1)n1c(=O)oc2ccc(Cl)cc21 | 0.00609 |
| O=C(Nc1ccccc1N1CCOCC1)c1ccc2ccccc2n1 | 0.00386 |
| O=C(Nc1ccc(F)cc1)N(CCCN1CCOCC1)Cc1cc2cc3c(cc2[nH]c1=O)OCO3 | 0.00497 |
| COc1c(S(=O)(=O)n2nc(C)cc2C)ccc(Cl)c1Cl | 0.0052 |

| SMILES | slope |
| --- | --- |
| CCn1c(SCC(=O)Nc2ccc(Cl)cc2)nnc1C1CC1 | 0.00675 |
| COc1cc2cc(C(c3nnnn3C3CCCC3)N(C)C3CCCCC3)c(=O)[nH]c2cc1OC (stereo not given) | 0.007 |
| COc1ccccc1OCCOCCn1cnc2ccccc2c1=O | 0.00575 |
| Cc1cccnc1NC(=O)CCCN1C(=O)c2ccccc2C1=O | 0.00485 |
| CCC1CCCCN1C(=O)C1CC(c2cc(Cl)c(OC)cc2OC)=NO1 (stereo not given) | 0.00725 |
| CCOCCCNC(=O)C1CCC(CNS(=O)(=O)c2cccc3nsnc23)CC1 (stereo not given) | 0.00547 |
| C=CCn1c(SCC(=O)NCC2CCCO2)nc2scc(-c3ccco3)c2c1=O (stereo not given) | 0.00487 |
| CC1=C(C)CC2C(=O)N(c3cccc4ccccc34)C(=O)C2C1 (stereo not given) | 0.00739 |
| O=C(O)c1ccc(-c2ccc(O)c(F)c2)cc1 | 0.0076 |
| COC(=O)c1ccccc1NC(=O)N1CCCC1 | 0.00581 |
| Cc1ccc(-n2c(Cn3cnc4ccccc43)nnc2SCC(=O)O)cc1 | 0.00571 |
| Cc1ccc2c(c1C)NC(=O)C2(O)CC(=O)c1ccc2c(c1)OCO2 (stereo not given) | 0.00591 |
| CC1=C(C(=O)Nc2cccnc2)C(c2ccc(C(C)C)cc2)n2ncnc2N1 (stereo not given) | 0.00428 |
| c1ccc(CCn2nnnc2CN2CCN(C3CCCC3)CC2)cc1 | 0.0058 |
| CN(C(=O)c1ccccc1Cl)c1ccccc1 | 0.00587 |
| O=S(=O)(c1ccc(-c2csc(-c3cccnc3)n2)cc1)N1CCCCC1 | 0.0051 |
| O=C(c1cnn2c(C(F)(F)F)cc(-c3ccco3)nc12)N1CCc2ccccc2C1 | 0.00417 |
| COc1ccc(CCNc2oc(COc3ccccc3Cl)nc2C#N)cc1OC | 0.00453 |
| Cc1ccc(-c2nnc(N(C)C(=O)c3ccccn3)s2)cn1 | 0.00529 |
| Cn1c(=O)c2c(-c3ccccc3)n(CCCN3CCOCC3)cc2n(C)c1=O | 0.00936 |
